Source: PubChem BioAssay
For some assays here: Results with a measured potency or affinity are listed apart. The source made the active and inactive calls.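 How the source made its calls, unless noted: active means membrane potential signal rise above negative control mean plus 3 SD in both duplicates, also active in the earlier TRPC4 screen; inactive means the rest.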

Columns and labels:
[1] = tested on: TRPC4 beta (transient receptor potential cation channel C4), mouse; test: TRPC4 cation channel opening, retest – cell-based, Fluo4 calcium, HEK293 TRPC4beta/mu-opioid, duplicates, 10 µM, confirmation (AID 2426;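 active means fluorescence ratio normalized to control raised more than 50% in primary screen plus both repeat runs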); conditions: Fluo4 calcium fluorescence, at 10 µM; stronger effect = higher value
[2] = tested on: transient receptor potential cation channel C4 beta (TRPC4), mouse; test: TRPC4 cation channel opening, second retest – cell-based, second round, Fluo4, HEK293 TRPC4beta/mu-opioid, 1 µM, confirmation (AID 2461;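 active means primary screen active and over 50% activation in each of two duplicate runs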); conditions: Fluo4 calcium fluorescence, at 1 µM; stronger effect = higher value
[3] = tested on: TRPC4 (transient receptor potential cation channel C4 beta), mouse; test: potentiation of DAMGO EC20 TRPC4 response – cell-based, second round, Fluo-4, HEK293 TRPC4beta/mu-opioid, 1 µM, confirmation (AID 2554;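 active means primary screen hit whose fluorescence ratio, in both repeats, exceeds the weak agonist control mean by 3 SD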); conditions: DAMGO EC20, Fluo-4 calcium flux, at 1 µM; stronger effect = higher value
[4] = tested on: TRPC4 beta (transient receptor potential cation channel C4), mouse; test: potentiation of DAMGO EC20 TRPC4 response – cell-based, Fluo-4, HEK293 TRPC4beta/mu-opioid, confirmation (AID 2555;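 active means primary screen hit whose calcium fluorescence ratio, in both repeats, exceeds the weak agonist control mean by 3 SD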); conditions: DAMGO EC20, Fluo-4 calcium flux, at 10 µM; stronger effect = higher value
[5] = target: Short transient receptor potential channel 4 (Mus musculus) (UniProt Q9QUQ5); test: blockers of DAMGO-evoked TRPC4 calcium flux – cell-based, Fluo4, HEK293 TRPC4beta/mu-opioid, confirmation (AID 2636;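 active means calcium signal cut by more than 3 SD below the full-agonist control yet still positive, in both repeats and the earlier primary screen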); conditions: at 10 µM; stronger effect = higher value
Sequence of Short transient receptor potential channel 4 (Mus musculus) (Q9QUQ5 whole entry, looked up): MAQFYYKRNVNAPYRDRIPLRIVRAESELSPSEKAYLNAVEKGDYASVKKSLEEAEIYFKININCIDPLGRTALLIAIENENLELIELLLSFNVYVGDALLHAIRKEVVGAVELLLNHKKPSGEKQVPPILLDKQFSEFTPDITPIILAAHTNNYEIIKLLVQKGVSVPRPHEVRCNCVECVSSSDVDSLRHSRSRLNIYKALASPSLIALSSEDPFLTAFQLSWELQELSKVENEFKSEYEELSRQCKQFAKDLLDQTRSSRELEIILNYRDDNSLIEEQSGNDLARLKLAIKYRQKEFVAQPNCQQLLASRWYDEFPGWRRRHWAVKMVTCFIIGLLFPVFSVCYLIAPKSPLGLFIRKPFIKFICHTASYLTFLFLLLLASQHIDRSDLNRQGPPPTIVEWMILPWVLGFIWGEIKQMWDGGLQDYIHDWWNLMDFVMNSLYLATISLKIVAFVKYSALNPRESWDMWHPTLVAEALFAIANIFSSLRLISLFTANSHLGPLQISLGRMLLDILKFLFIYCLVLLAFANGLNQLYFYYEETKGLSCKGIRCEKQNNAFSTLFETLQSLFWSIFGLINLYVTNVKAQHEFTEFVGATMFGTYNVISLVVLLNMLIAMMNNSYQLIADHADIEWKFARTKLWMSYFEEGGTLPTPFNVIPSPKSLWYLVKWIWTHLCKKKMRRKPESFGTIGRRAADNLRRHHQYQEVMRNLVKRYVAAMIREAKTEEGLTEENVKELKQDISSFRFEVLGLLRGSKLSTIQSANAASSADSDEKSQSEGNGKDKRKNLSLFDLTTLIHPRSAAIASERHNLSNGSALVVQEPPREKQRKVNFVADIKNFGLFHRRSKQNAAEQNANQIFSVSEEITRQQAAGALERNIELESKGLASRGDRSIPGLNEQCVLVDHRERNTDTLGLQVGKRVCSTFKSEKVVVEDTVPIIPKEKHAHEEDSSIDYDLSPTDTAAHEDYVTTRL

[6] = target: Short transient receptor potential channel 4 (Mus musculus) (UniProt Q9QUQ5); test: blockers of DAMGO-evoked TRPC4 calcium flux – cell-based, second round, Fluo4, HEK293 TRPC4beta/mu-opioid, 1 µM, confirmation (AID 2637;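 active means calcium signal ratio cut to more than 3 SD under the fully stimulated control mean yet still positive, in both repeats and the primary screen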;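 on inhibition: percent of integrated ratio relative to wells lacking test compound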); conditions: at 1 µM; stronger effect = higher value
[7] = target: Short transient receptor potential channel 4 (Mus musculus) (UniProt Q9QUQ5); test: calcium entry via TRPC4 opening agents – cell-based, HEK293 TRPC4/mu-opioid, Fluo-4 calcium, dose response (AID 434937;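 active means primary screen activator hit with a dose response curve and TRPC4 channel activation at any tested dose; inactive means no activation, no dose response, or not a primary hit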); conditions: HEK293 TRPC4 cells, Fluo-4 calcium fluorescence ratio; series mostly up to 20 µM
[8] = target: Short transient receptor potential channel 6 (Mus musculus) (UniProt Q61143); test: TRPC6 blockade by TRPC4 inhibitor hits – cell-based, HEK293, membrane potential dye, duplicate, selectivity assay for TRPC4 inhibitor project, confirmation (AID 434948;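 active means active in primary screen and both duplicates, each dropping signal beyond three positive-control SD with fluorescence still positive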); conditions: HEK293 TRPC6, membrane potential dye fluorescence, at 10 µM, stimulated with maximal-effect acetylcholine; stronger effect = higher value
Sequence of Short transient receptor potential channel 6 (Mus musculus) (Q61143 whole entry, looked up): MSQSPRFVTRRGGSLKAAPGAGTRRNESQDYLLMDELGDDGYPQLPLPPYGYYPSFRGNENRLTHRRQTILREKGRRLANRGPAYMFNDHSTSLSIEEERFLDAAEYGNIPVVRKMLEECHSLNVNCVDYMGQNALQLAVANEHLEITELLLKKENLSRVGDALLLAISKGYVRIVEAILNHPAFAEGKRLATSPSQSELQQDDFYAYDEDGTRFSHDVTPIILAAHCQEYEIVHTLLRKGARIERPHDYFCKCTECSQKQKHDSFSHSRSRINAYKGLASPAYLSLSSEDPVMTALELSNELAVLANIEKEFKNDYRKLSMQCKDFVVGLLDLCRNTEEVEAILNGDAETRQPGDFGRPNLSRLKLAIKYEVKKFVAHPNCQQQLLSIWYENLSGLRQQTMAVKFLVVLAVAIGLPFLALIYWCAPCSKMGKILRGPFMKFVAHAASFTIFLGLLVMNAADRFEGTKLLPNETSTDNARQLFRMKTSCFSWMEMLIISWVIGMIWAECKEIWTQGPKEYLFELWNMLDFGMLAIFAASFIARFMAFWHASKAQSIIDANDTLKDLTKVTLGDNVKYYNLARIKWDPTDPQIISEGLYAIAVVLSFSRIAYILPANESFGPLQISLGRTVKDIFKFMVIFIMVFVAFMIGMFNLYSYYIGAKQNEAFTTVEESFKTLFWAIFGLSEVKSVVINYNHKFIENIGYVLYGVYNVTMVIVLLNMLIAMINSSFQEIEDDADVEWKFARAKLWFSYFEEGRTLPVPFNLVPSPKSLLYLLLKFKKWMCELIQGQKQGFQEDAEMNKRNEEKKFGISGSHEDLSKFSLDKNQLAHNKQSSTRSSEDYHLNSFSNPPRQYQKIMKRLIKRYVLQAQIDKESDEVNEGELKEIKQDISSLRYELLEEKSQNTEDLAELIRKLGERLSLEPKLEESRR

[9] = target: Short transient receptor potential channel 6 (Mus musculus) (UniProt Q61143); test: TRPC6 opening by TRPC4 activator hits – cell-based, HEK293, membrane potential dye, duplicate, selectivity assay for TRPC4 activator project, confirmation (AID 434950); conditions: HEK293 TRPC6, membrane potential fluorescence, at 10 µM; activation: stronger effect = higher value; outcome: activation
[10] = target: Short transient receptor potential channel 6 (Mus musculus) (UniProt Q61143); test: positive modulators of mouse TRPC6 channel – HEK293 cells, membrane potential dye, duplicate, selectivity assay for TRPC4 potentiator project, confirmation (AID 434952;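 active means compound raising the membrane signal above positive-control mean plus 3 SD in both repeats, and a primary screen hit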); conditions: HEK293 TRPC6, membrane potential dye fluorescence, at 10 µM, maximal acetylcholine added after compound; stronger effect = higher value
[11] = target: Short transient receptor potential channel 4 (Mus musculus) (UniProt Q9QUQ5); test: calcium flux activators in TRPC4/5HT1a cells, counter-screen for TRPC4 activator project, cell-based, second counter screen, HEK293 TRPC4/5HT1a, Fluo-4 (AID 434977;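 active means calcium signal rise above buffer-control mean plus 5 SD in both duplicates, and also a hit in the primary screen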); conditions: Fluo-4 calcium flux, at 10 µM; stronger effect = higher value
[12] = serotonin-gated TRPC4 signal block – cell-based, second counter screen, HEK293 TRPC4/5HT1a, Fluo-4, counter-screen for TRPC4 inhibitor project, confirmation (AID 434978;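 active means primary screen active whose calcium signal fell more than 3 SD beyond the full-serotonin control mean in both duplicate plates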;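 on outcome: serotonin given first at submaximal then at maximal dose after compound preincubation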); conditions: Fluo-4 calcium flux, at 10 µM, serotonin added to trigger calcium flux; stronger effect = higher value
[13] = tested on: TRPC4 (mouse), co-expressed with 5HT1a in HEK293; test: enhancement of serotonin-evoked TRPC4 response – cell-based, second counter screen, HEK293 TRPC4/5HT1a, Fluo-4, counter-screen for TRPC4 potentiator project, confirmation (AID 434979;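 active means signal rise over 3 SD above mean of control wells given weak agonist, in both repeats and first screen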); conditions: Fluo-4 calcium flux, at 10 µM, serotonin added at its EC20 dose; stronger effect = higher value
[14] = nonspecific calcium rise without TRPC4 – cell-based, HEK293 mu-opioid receptor line, counter-screen for TRPC4 activator project, confirmation (AID 449723;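 active means hit in primary screen, with calcium signal over 5 SD above buffer well mean in both duplicates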;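 further: counter screen cells carry the mu-opioid receptor alone and lack TRPC4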); conditions: HEK293 mu-opioid cells, Fluo-4 calcium fluorescence, at 10 µM; stronger effect = higher value
[15] = nonspecific potentiation of DAMGO calcium response – cell-based, HEK293 mu-opioid receptor line, counter-screen for TRPC4 allosteric potentiator project, confirmation (AID 449724;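 active means calcium signal rise more than 3 SD above the low-dose agonist control mean, in both duplicate plates and the primary screen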); conditions: HEK293 mu-opioid receptor cells, Fluo-4 calcium flux, at 10 µM, compound added before EC20 DAMGO stimulus; stronger effect = higher value
[16] = target: Short transient receptor potential channel 4 (Mus musculus) (UniProt Q9QUQ5); test: potentiation of DAMGO-evoked TRPC4 calcium signal – cell-based, HEK293 TRPC4/mu-opioid, Fluo-4 calcium, EC20 DAMGO, dose response (AID 434941;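 active means earlier screen potentiator hit that boosts the TRPC4 ion channel at some dose, with a dose response; inactive means no potentiation, no dose response, or not a prior hit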;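 further: calcium entry triggered by an EC20 dose of DAMGO at the co-expressed mu-opioid receptor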); conditions: HEK293 TRPC4/mu-opioid cells, Fluo-4 calcium fluorescence; series mostly up to 20 µM
[17] = nonspecific flux increase, KCNQ1-free cells – parental CHO cells, counter-screen for KCNQ1 potentiator project (AID 493006;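 active means duplicate-averaged activation above buffer control mean plus 5 SD of those controls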;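 on activation: fluorescence ratio of max minus min over baseline after K+ and Tl+ depolarization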); conditions: parental CHO-K1 cells, FluxOR thallium flux, at 10 µM; stronger effect = higher value
[18] = target: Potassium voltage-gated channel subfamily KQT member 1 (Homo sapiens) (UniProt P51787); test: enhancement of KCNQ1 channel thallium flux – FluxOR thallium flux, CHO cells, duplicates, confirmation (AID 493007;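 active means potentiation averaged over duplicate wells exceeding buffer-only control mean by more than 3 SD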;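 on outcome: cells depolarized by a potassium plus thallium sulfate stimulus after compound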;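 on potentiation: 0% = buffer-only wells and 100% = R-L3 activator control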); conditions: KCNQ1 cell line, FluxOR thallium flux fluorescence, at 10 µM; stronger effect = higher value, % of reference activator effect, buffer zero
Sequence of Potassium voltage-gated channel subfamily KQT member 1 (Homo sapiens) (P51787 whole entry, looked up): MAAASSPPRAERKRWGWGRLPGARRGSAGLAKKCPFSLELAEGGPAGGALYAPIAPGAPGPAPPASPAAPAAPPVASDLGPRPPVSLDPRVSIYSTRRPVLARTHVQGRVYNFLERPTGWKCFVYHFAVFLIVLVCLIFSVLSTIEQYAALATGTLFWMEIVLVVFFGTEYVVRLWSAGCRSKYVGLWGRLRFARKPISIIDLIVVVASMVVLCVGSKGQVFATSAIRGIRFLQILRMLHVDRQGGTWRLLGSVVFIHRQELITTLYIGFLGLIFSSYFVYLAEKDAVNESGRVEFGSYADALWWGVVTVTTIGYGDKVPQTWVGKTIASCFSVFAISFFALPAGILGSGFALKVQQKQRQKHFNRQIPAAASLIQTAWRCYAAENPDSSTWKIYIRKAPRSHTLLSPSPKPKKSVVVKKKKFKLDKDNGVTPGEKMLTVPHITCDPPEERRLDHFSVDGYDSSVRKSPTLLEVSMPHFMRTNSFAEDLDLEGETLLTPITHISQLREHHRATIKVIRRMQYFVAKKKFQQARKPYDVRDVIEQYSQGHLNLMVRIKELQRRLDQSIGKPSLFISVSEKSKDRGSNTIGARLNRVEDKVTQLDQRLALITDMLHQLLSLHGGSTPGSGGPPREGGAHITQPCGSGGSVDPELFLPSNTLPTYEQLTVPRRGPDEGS

[19] = target: Potassium voltage-gated channel subfamily KQT member 2 (Rattus norvegicus) (UniProt O88943); test: KCNQ2 thallium flux enhancement – KCNQ2-CHO-K1 cells, selectivity assay for KCNQ1 potentiator project (AID 493009;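 active means mean duplicate potentiation above the buffer control mean plus 5 SD of buffer wells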;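 further: assay conditions were tuned for KCNQ1 rather than KCNQ2 modulators; signal is max minus min fluorescence divided by baseline after thallium stimulus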); conditions: FluxOR thallium flux fluorescence, at 10 µM; stronger effect = higher value, scaled: buffer 0, activator control 100
Sequence of Potassium voltage-gated channel subfamily KQT member 2 (Rattus norvegicus) (O88943 whole entry, looked up): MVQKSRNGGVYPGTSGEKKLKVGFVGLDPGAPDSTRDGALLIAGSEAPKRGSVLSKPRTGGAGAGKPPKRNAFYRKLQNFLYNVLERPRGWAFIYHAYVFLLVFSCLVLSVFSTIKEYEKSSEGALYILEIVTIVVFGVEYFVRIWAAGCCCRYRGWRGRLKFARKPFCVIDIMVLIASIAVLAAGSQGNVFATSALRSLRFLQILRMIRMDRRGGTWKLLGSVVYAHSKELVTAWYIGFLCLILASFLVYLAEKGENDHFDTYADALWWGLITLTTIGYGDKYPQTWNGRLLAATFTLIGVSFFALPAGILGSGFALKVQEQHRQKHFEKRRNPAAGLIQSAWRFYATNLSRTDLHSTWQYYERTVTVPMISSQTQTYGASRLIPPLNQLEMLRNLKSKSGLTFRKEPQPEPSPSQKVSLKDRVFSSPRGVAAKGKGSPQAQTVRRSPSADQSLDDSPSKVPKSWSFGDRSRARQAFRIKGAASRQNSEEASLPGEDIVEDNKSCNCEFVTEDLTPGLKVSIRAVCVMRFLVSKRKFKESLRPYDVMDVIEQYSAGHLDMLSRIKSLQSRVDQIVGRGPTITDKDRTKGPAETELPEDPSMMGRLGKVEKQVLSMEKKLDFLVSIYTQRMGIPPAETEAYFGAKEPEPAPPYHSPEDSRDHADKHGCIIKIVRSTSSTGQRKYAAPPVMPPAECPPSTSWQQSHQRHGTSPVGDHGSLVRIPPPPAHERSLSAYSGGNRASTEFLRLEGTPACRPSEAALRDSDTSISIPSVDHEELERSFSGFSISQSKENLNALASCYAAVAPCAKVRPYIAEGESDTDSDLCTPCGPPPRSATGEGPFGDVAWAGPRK

[20] = target: Potassium voltage-gated channel subfamily KQT member 1 (Homo sapiens) (UniProt P51787); test: KCNQ1 activators by electrophysiology – IonWorks patch clamp, KCNQ1-CHO cells, orthogonal assay for KCNQ1 potentiator project, confirmation (AID 493184;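 active means current rise at least 3 SD above the untreated control mean in each of two repeat wells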); conditions: automated patch clamp current, at 10 µM; stronger effect = higher value

CCCCn1c(SCC(=O)N2c3ccccc3Sc3ccccc32)nc2c1c(=O)n(C)c(=O)n2C
inactive: outcome [1] | outcome [2] | outcome [5] | outcome [6] | outcome [7] | outcome [8] | outcome [9] | outcome [10] | outcome [11] | outcome [12] | outcome [14] | outcome [15]
active: potentiation [3] 8% | potentiation [4] 97% | potentiation [13] 93.4%

CN(C)CC(CCC(CN(C)C)C(O)(c1ccccc1)c1ccccc1)C(O)(c1ccccc1)c1ccccc1 (stereo not given)
inactive: outcome [1] | outcome [2] | outcome [3] | outcome [4] | outcome [5] | outcome [6] | outcome [7] | outcome [16] | outcome [8] | outcome [9] | outcome [10] | outcome [11] | outcome [12] | outcome [13] | outcome [14] | outcome [15] | outcome [17] | outcome [18] | outcome [19] | outcome [20]

CC1CCN(c2nc(Cl)nc(Nc3ccc([N+](=O)[O-])cc3)n2)CC1
active: potentiation [4] 15% | potentiation [13] 66%
inactive: outcome [1] | outcome [2] | outcome [3] | outcome [5] | outcome [6] | outcome [7] | outcome [8] | outcome [9] | outcome [10] | outcome [11] | outcome [12] | outcome [14] | outcome [15]

Oc1c(Br)cc(Br)cc1C=Nc1ccc2[nH]ncc2c1
inactive: outcome [1] | outcome [2] | outcome [3] | outcome [4] | outcome [6] | outcome [7] | outcome [16] | outcome [8] | outcome [9] | outcome [10] | outcome [11] | outcome [13] | outcome [14] | outcome [15] | outcome [19] | outcome [20]
active: inhibition [5] 68% | inhibition [12] 30.1% | activation [17] 184% | potentiation [18] 41.5%

O=C(O)c1ccc(Cl)cc1Nc1nc2cc(Cl)ccc2o1
inactive: outcome [1] | outcome [2] | outcome [3] | outcome [4] | outcome [6] | outcome [7] | outcome [16] | outcome [8] | outcome [9] | outcome [10] | outcome [11] | outcome [13] | outcome [14] | outcome [15] | outcome [17] | outcome [19] | outcome [20]
active: inhibition [5] 98% | inhibition [12] 9.42% | potentiation [18] 24.5%

CN(C)CCOc1cc(Cl)cc(Cl)c1
active: potentiation [13] 10.7%
inactive: outcome [1] | outcome [2] | outcome [3] | outcome [4] | outcome [5] | outcome [6] | outcome [7] | outcome [8] | outcome [9] | outcome [10] | outcome [11] | outcome [12] | outcome [14] | outcome [15]

CCCCN(CC)CCNC(=O)c1cc2c(=O)n(C)c3ccccc3c2s1
inactive: outcome [1] | outcome [2] | outcome [5] | outcome [6] | outcome [7] | outcome [8] | outcome [9] | outcome [10] | outcome [11] | outcome [12] | outcome [14] | outcome [15]
active: potentiation [3] 31% | potentiation [4] 9% | potentiation [13] 8.16%

C=CCSc1nc2c(c(=O)[nH]c(=O)n2C)n1C/C=C(/C)Cl
active: inhibition [5] 85% | inhibition [6] 57% | inhibition [12] 32.5%
inactive: outcome [1] | outcome [2] | outcome [3] | outcome [4] | outcome [7] | outcome [16] | outcome [8] | outcome [9] | outcome [10] | outcome [11] | outcome [13] | outcome [14] | outcome [15] | outcome [17] | outcome [18] | outcome [19] | outcome [20]

Brc1ccccc1CN1CCN(Cc2c[nH]c3ccccc23)CC1
active: inhibition [5] 78% | inhibition [8] 55.5% | inhibition [12] 41.8%
inactive: outcome [1] | outcome [2] | outcome [3] | outcome [4] | outcome [6] | outcome [7] | outcome [16] | outcome [9] | outcome [10] | outcome [11] | outcome [13] | outcome [14] | outcome [15] | outcome [17] | outcome [18] | outcome [19] | outcome [20]

CCSC1=N/C(=C\c2ccc(OC)cc2)C(=O)N1
inactive: outcome [1] | outcome [2] | outcome [3] | outcome [4] | outcome [5] | outcome [6] | outcome [7] | outcome [8] | outcome [9] | outcome [10] | outcome [11] | outcome [12] | outcome [13] | outcome [14] | outcome [15]

Cc1ccc(Cl)cc1N1CCN(C(=O)c2cccc3c(=O)c(C)c(-c4ccccc4)oc23)CC1
active: potentiation [13] 21.8%
inactive: outcome [1] | outcome [2] | outcome [3] | outcome [4] | outcome [5] | outcome [6] | outcome [7] | outcome [8] | outcome [9] | outcome [10] | outcome [11] | outcome [12] | outcome [14] | outcome [15]

Cc1cc(C)cc(N/C(N)=N/c2nc(C)cc(C)n2)c1
active: inhibition [5] 100% | inhibition [12] 30.2%
inactive: outcome [1] | outcome [2] | outcome [3] | outcome [4] | outcome [6] | outcome [7] | outcome [16] | outcome [8] | outcome [9] | outcome [10] | outcome [11] | outcome [13] | outcome [14] | outcome [15] | outcome [17] | outcome [18] | outcome [19] | outcome [20]

COc1cc(NS(=O)(=O)c2ccc3ccccc3c2)c2ncccc2c1
active: inhibition [5] 70% | inhibition [12] 23.4% | potentiation [18] 47% | potentiation [19] 154%
inactive: outcome [1] | outcome [2] | outcome [3] | outcome [4] | outcome [6] | outcome [7] | outcome [16] | outcome [8] | outcome [9] | outcome [10] | outcome [11] | outcome [13] | outcome [14] | outcome [15] | outcome [17] | outcome [20]
